In PubChem BioAssay (NCATS):
Inconclusive results are not listed. The source made the active and inactive calls. Unless noted, the call rests on the fitted dose curve; in most records, active means well fitted curve in either direction with a large enough effect (not every such curve was filed as active); inconclusive means small, poorly fitted or top-dose-only effect, or another doubt; inactive means flat fitted curve, though single readings scatter.

Legend:
[1] = molecular target: Lysosomal acid glucosylceramidase (Homo sapiens) (UniProt P04062); assay: Glucocerebrosidase-p2 (AID 348; in the data active means potency below about 10 µM; further: potency means the concentration at half of the fitted maximal effect); conditions: purified GBA, blue fluorogenic substrate, 40 min
Lysosomal acid glucosylceramidase (Homo sapiens), sequence (P04062 whole entry, looked up): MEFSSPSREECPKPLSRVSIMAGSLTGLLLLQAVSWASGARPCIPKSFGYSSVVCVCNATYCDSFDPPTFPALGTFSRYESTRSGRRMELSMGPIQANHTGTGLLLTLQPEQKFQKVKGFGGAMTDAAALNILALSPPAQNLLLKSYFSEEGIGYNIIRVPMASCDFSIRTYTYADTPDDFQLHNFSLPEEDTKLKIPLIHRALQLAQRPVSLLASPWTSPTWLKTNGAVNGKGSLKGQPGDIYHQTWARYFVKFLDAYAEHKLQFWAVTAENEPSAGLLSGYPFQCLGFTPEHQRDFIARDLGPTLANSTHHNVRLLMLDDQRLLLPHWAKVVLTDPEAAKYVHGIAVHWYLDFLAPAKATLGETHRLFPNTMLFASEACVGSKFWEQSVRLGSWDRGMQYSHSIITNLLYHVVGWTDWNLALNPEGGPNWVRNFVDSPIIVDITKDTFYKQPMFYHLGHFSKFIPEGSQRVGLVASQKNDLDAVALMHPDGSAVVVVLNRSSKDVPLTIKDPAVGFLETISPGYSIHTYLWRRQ
Method in brief: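 Compounds titrated from 0.6 nM upwards against 0.2 nM enzyme in pH 5.9 citric acid/KH2PO4, taurocholate, tween-20; blue fluorogenic substrate 80 uM, 40 min room temperature, stopped and read Ex 365/Em 440 for AC50.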

[2] = AP1 Signaling Pathway (AID 357); conditions: ME-180 AP-1-bla reporter, EGF-induced, beta-lactamase ratio, 5 h; at 7.69 µM (top of the series) unless noted;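 further: ME-180 reporter cells stimulated with EGF at its EC50 level; on the % scale 0 is the no-effect control and ±100 the full control effect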
Method in brief: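 AP-1-bla ME-180 cells, Opti-MEM + 0.5% dialyzed FBS, plated overnight 37 °C. Cpd titration + EC50 EGF, 5 h 37 °C. CCF4 2.5 h RT; ex 405, em 460/530 ratio → %activity, AC50.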

[3] = NFAT Signaling Pathway (AID 444); conditions: Jurkat NFAT-bla M1, carbachol, beta-lactamase ratio, 5 h; at 7.69 µM (top of the series) unless noted;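 further: carbachol stimulus at about its EC50 of 1 µM final; on the % scale 0 is the no-effect control and ±100 the full control effect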
Method in brief: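 Jurkat cells with NFAT-driven β-lactamase reporter and co-expressed M1 receptor, stimulated with carbachol (final 1 uM, ~EC50), compound titration, 5 h at 37 °C. CCF4 loaded 1 h at RT; 460/530 nm ratio gave %activity and AC50.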

[4] = molecular target: Glucocorticoid receptor (Homo sapiens) (UniProt P04150); assay: GR-GFP Redistribution (AID 450;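 active means compounds whose dose series gives a full or clear partial fitted curve of increased nuclear translocation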; further: potency means the concentration at half of the fitted maximal effect); conditions: U2OS GR-GFP nuclear translocation, laser cytometry, 2 h
Glucocorticoid receptor (Homo sapiens), sequence (P04150 whole entry, looked up, the tested form may be a part): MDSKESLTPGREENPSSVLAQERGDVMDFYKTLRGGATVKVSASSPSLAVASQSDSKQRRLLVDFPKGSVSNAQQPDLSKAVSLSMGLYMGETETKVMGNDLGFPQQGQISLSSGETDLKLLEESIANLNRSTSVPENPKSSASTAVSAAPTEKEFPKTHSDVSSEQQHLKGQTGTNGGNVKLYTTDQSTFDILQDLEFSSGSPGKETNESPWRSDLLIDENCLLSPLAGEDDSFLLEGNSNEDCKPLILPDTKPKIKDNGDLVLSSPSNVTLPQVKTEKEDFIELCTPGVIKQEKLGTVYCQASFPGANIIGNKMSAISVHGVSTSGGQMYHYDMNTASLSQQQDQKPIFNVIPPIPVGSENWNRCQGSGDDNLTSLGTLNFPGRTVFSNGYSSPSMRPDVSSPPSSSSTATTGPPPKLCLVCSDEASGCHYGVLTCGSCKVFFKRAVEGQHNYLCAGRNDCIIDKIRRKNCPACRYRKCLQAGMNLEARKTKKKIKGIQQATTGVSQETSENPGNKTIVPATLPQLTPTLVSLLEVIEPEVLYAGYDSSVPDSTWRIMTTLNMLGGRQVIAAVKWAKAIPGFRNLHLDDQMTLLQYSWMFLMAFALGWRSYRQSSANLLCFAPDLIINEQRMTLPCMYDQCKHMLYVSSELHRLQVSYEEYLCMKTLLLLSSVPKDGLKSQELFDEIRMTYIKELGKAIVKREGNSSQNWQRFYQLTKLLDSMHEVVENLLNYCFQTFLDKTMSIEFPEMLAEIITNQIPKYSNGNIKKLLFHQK

[5] = molecular target: Mitogen-activated protein kinase 10 (Mus musculus) (UniProt Q61831); assay: JNK3 AlphaScreen Assay (AID 530); conditions: JNK3 lysate, c-Jun phosphorylation; series mostly up to 57.1 µM;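 further: kinase came from lysate of stimulated human HepG2 cells; signal reports phosphorylation of biotinylated GST-cJun 1-79 at Ser73 with 10 µM ATP; on the % scale 0 is the no-effect control and ±100 the full control effect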
Method in brief: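 Pre-activated (IL-1β/TNFα) JNK3 in HepG2 lysates phosphorylates biotin-GST-cJun(1-79), 10 uM ATP; anti-phospho-cJun(Ser73) AlphaScreen read at room temperature, pH 7.6 Tris buffer. Compounds pre-incubated 15 min as titrations.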

[6] = molecular target: Cytochrome P450 2D6 (Homo sapiens) (UniProt P10635); assay: qHTS Assay for Inhibitors and Substrates of Cytochrome P450 2D6 (AID 891; active means well fitted curve in the direction sought with a large enough effect; an effect the other way counts as inactive or inconclusive; further: potency means the concentration at half of the fitted maximal effect; nearly all actives have a fitted effect of over 60% in size); conditions: recombinant CYP2D6, luciferin-ME EGE luminescence; series mostly up to 11.4 µM
Cytochrome P450 2D6 (Homo sapiens), sequence (P10635 whole entry, looked up): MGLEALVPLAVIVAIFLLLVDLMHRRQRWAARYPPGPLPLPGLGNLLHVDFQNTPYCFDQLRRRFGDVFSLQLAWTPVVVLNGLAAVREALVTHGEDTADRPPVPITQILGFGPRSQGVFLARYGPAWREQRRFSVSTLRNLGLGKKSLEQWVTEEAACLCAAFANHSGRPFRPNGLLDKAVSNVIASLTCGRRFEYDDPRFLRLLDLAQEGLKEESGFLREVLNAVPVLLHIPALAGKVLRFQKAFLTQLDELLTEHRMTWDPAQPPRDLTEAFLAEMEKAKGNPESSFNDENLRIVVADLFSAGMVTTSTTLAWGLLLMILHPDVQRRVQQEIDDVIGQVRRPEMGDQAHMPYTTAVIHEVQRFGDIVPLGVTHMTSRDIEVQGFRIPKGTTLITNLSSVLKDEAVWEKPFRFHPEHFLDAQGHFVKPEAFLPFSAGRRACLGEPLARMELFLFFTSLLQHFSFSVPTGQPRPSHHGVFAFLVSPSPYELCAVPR
Method in brief: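 Human CYP2D6 (5 nM) with 30 uM Luciferin-ME EGE (at Km) in 100 mM KPO4, compound preincubated 10 min, then NADPH regeneration system for 60 min at room temperature. Luciferin read by luminescence; normalized to 1.43 uM quinidine.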

[7] = molecular target: Cytochrome P450 1A2 (Homo sapiens) (UniProt P05177); assay: p450-cyp1a2 (AID 410; calls by dose curve; further: potency means the concentration at half of the fitted maximal effect;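 on activity change, negative = inhibition: -100% = full effect of reference inhibitor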); conditions: recombinant CYP1A2, luciferin-ME demethylation, luminescence; series mostly up to 11.4 µM
Cytochrome P450 1A2 (Homo sapiens), sequence (P05177 whole entry, looked up): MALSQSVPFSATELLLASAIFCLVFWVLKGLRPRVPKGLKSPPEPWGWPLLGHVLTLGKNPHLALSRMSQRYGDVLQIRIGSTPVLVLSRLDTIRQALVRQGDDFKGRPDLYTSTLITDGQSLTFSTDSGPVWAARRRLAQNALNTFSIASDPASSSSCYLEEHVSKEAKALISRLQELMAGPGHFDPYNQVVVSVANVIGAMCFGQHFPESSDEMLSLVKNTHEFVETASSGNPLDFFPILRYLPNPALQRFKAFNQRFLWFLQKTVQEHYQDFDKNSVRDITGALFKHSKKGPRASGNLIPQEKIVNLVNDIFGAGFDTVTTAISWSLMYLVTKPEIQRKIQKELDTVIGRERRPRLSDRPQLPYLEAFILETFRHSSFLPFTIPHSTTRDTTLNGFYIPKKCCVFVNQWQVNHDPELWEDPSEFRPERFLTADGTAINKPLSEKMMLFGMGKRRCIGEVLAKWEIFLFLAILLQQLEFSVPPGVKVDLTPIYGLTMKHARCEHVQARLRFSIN
Method in brief: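 20nM CYP1A2 with 100uM Luciferin-ME (at Km) in 100mM KPO4; compound preincubated 10 min, NADPH regeneration added, 60 min at room temperature. Luciferin quantified by luminescence after detection reagent; normalized to 57 uM furafylline.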

[8] = Stat Signaling Pathway (AID 446); conditions: ME-180 SIE beta-lactamase reporter, IL-6 stimulated, 5 h; at 7.69 µM (top of the series) unless noted;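 further: ME-180 cervical cancer cells given 40 pM IL-6 alongside compound; SIE-controlled beta-lactamase reporter measured as 460/530 nm FRET emission ratio; on the % scale 0 is the no-effect control and ±100 the full control effect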
Method in brief: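 Screening format detects activators and inhibitors alike: ME-180 SIE-bla cells stimulated at 40 pM IL-6 for 5 hrs with compound, then dual-emission beta-lactamase read at 405 nm excitation.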

[9] = molecular target: Glucocorticoid receptor (Homo sapiens) (UniProt P04150); assay: GR-EFC Redistribution (AID 451; calls by dose curve; further: potency means the concentration at half of the fitted maximal effect); conditions: CHO-K1 GR-EFC translocation, beta-gal luminescence, 2 h
Method in brief: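 CHO-K1 cells expressing nuclear EA and GR-ED fragments of b-gal; compounds titrated up to 46 uM final, 2 h at 37 C. GR nuclear translocation read as complemented b-gal luminescence after 1 h RT detection.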

[10] = molecular target: 3',5'-cyclic-AMP phosphodiesterase 4B (Homo sapiens) (UniProt Q07343); assay: qHTS Assay for Inhibitors of PDE-IV (AID 607; active means well fitted activation curve with a large enough effect in the main read-out, with a control signal flat, not every such curve was filed as active; further: % of control where 0% means no effect); conditions: HEK293 ACTOne CNG channel cells, membrane potential fluorescence; series mostly up to 22.9 µM
3',5'-cyclic-AMP phosphodiesterase 4B (Homo sapiens), sequence (Q07343 whole entry, looked up): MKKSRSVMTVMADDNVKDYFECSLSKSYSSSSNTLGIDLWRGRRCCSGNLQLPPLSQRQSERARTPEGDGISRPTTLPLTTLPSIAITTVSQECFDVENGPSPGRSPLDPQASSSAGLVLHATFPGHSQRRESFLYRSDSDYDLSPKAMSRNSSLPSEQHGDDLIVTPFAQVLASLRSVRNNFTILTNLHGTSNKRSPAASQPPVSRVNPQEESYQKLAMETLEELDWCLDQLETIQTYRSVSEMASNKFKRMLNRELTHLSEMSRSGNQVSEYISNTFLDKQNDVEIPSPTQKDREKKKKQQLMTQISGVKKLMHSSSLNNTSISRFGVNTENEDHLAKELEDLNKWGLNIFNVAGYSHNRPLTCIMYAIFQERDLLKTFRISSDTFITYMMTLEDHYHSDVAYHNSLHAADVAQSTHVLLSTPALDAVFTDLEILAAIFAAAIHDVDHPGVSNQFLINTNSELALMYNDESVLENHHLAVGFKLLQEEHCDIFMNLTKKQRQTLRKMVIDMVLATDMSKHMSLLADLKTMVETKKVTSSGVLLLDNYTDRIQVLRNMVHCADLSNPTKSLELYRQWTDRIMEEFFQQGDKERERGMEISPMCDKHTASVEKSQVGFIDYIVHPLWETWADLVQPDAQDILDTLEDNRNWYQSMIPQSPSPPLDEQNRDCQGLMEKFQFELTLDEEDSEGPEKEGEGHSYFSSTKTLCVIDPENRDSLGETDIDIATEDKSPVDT
Method in brief: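 The readout is membrane depolarisation from a cAMP-sensing CNG channel, detected with a potential dye at ex 535/em 590. Cells were HEK293-derived (endogenous PDE-IV) at 1000 cells/well, titrated up to 22.9 uM final.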

[11] = molecular target: Ubiquitin carboxyl-terminal hydrolase 1 (Homo sapiens) (UniProt O94782); assay: Inhibitors of USP1/UAF1: Pilot qHTS (AID 504865; active means well fitted curve in the direction sought with a large enough effect; an effect the other way counts as inactive or inconclusive;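 further: rhodamine fluorescence freed from ubiquitin-rhodamine substrate followed over time; top concentration of the series differs between compounds; on the % scale 0 is the no-effect control and ±100 the full control effect; nearly all actives have a fitted effect of over 35% in size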); conditions: purified USP1/UAF1, Ub-rhodamine cleavage fluorescence; series mostly up to 114 µM
Ubiquitin carboxyl-terminal hydrolase 1 (Homo sapiens), sequence (O94782 whole entry, looked up): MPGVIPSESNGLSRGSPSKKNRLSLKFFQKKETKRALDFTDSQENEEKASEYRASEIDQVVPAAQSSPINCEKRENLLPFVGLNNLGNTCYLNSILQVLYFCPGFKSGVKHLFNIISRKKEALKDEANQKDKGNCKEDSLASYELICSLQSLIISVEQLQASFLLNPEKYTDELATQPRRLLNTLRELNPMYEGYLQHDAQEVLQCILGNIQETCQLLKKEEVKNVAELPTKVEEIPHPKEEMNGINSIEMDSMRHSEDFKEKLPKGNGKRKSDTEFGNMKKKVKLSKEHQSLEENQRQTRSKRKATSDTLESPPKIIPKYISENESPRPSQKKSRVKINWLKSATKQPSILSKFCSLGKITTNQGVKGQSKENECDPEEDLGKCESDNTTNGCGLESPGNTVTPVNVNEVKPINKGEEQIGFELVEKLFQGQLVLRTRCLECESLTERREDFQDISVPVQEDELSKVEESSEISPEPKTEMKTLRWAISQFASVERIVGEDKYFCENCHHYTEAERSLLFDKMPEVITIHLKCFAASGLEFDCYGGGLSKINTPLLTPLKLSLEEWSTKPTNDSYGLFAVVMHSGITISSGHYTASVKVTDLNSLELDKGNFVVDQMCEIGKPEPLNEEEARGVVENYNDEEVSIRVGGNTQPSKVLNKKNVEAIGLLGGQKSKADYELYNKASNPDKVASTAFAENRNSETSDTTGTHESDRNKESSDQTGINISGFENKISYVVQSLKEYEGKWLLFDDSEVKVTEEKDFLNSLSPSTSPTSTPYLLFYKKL
Method in brief: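 In 50mM HEPES pH 7.8 containing 0.5mM EDTA, 1mM TCEP, 0.1 mg/ml BSA and 0.01% Tween-20, 1nM USP1/UAF1 is exposed to compound for 15 min, then Ub-Rho (150nM final) is added and fluorescence is read over time.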

[12] = molecular target: Cytochrome P450 2C9 (Homo sapiens) (UniProt P11712); assay: qHTS Assay for Inhibitors and Substrates of Cytochrome P450 2C9 (AID 883; active means well fitted curve in the direction sought with a large enough effect; an effect the other way counts as inactive or inconclusive; further: potency means the concentration at half of the fitted maximal effect; nearly all actives have a fitted effect of over 60% in size); conditions: recombinant CYP2C9, luciferin-H luminescence, 60 min; series mostly up to 57.1 µM
Cytochrome P450 2C9 (Homo sapiens), sequence (P11712 whole entry, looked up): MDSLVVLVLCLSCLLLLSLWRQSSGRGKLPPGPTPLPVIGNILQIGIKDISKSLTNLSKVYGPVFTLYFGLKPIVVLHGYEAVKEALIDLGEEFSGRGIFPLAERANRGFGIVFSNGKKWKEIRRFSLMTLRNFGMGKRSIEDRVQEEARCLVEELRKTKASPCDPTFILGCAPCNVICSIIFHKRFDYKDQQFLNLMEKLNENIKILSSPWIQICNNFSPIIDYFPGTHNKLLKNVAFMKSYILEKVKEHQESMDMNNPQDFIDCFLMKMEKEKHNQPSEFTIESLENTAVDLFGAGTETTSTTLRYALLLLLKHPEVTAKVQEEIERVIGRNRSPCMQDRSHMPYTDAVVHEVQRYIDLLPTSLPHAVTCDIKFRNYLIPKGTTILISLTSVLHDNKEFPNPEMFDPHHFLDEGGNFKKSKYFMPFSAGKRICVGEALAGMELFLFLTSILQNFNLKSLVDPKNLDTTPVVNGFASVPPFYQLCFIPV
Method in brief: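 Human CYP2C9 (10nM) with Luciferin-H at 100uM (its KM) in 25mM KPO4; compound preincubated 10 min at 37C, then NADPH regeneration for 60 min at 37C. Luciferin read by luminescence after detection reagent; normalized to 57uM sulphaphenazole as full inhibition.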

[13] = molecular target: Cytochrome P450 3A4 (Homo sapiens) (UniProt P08684); assay: qHTS Assay for Activators of Cytochrome P450 3A4 (AID 885; active means well fitted curve in the direction sought with a large enough effect; an effect the other way counts as inactive or inconclusive; further: nearly all actives have a fitted effect of over 65% in size); conditions: recombinant CYP3A4, Luciferin-PPXE luminescence, 60 min; series mostly up to 57.1 µM
Method in brief: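 Steps: enzyme/substrate mix dispensed; compound added, 10 min RT; NADPH regeneration solution added, 60 min RT; luciferin detection buffer stops reaction; 20 min later luminescence measured.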

[14] = molecular target: Cytochrome P450 2C19 (Homo sapiens) (UniProt P33261); assay: qHTS Assay for Inhibitors and Substrates of Cytochrome P450 2C19 (AID 899; active means well fitted curve in the direction sought with a large enough effect; an effect the other way counts as inactive or inconclusive; further: potency means the concentration at half of the fitted maximal effect; nearly all actives have a fitted effect of over 60% in size); conditions: recombinant CYP2C19, luciferin-H EGE luminescence; series mostly up to 11.4 µM
Cytochrome P450 2C19 (Homo sapiens), sequence (P33261 whole entry, looked up): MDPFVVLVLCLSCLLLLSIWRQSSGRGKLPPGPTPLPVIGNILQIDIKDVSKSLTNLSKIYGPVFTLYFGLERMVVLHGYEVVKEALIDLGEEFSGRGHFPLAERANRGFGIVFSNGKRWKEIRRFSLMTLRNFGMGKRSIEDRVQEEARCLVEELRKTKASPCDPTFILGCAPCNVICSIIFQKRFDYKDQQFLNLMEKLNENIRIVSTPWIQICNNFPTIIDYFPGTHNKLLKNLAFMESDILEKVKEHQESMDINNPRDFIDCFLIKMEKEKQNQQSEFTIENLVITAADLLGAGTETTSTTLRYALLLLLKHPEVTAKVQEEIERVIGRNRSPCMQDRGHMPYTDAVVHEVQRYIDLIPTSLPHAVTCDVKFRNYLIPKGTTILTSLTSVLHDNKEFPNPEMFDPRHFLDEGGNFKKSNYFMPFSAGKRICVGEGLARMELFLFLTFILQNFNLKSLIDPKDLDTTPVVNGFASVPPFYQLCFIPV
Method in brief: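 5 nM human CYP2C19 with 10uM Luciferin-H EGE (at KM) in 50mM KPO4, compound preincubated 10 min at 37C, then NADPH regeneration for 60 min at 37C. Luciferin read by luminescence after detection reagent; normalized to 57uM ketoconazole as full inhibition.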

CCc1ccc(CCN2CCCCC2)nc1
active: Potency [6] 1.58 µM
inactive: Potency [1] > 11.4 µM | activity change, negative = inhibition [2] 15.5% | activity change, negative = inhibition [3] -21.3% | Potency [4] > 46 µM | activity change, negative = inhibition [5] 1.06% [at 11.4 µM]

COc1cc2c(cc1O)C[C@@H]1c3c(cc(O)c(OC)c3-2)CCN1C
active: Potency [7] 3.98 µM
inactive: Potency [1] > 11.4 µM | activity change, negative = inhibition [3] -0.493% | activity, negative = inhibition [8] 0.101% | Potency [4] > 46 µM | Potency [9] > 9.22 µM | activity change, negative = inhibition [5] 4.75% [at 11.4 µM] | outcome [10]

COC(=O)c1c(C)ccc2c(O)c3c(cc12)C(=O)c1c2c(cc(O)c1C3=O)[C@@]1(C)O[C@@](C)(O2)[C@@H](O)[C@H](N(C)C)[C@H]1O
inactive: Potency [1] > 11.4 µM | activity change, negative = inhibition [3] -7.69% | activity, negative = inhibition [8] 10.6% | Potency [4] > 46 µM | Potency [9] > 9.22 µM | activity change, negative = inhibition [5] -7.99% [at 11.4 µM] | outcome [10]
active: Potency [7] 5.01 µM

CC[C@@H]1CN2CCc3cc(OC)c(OC)cc3[C@H]2C[C@@H]1C[C@@H]1NCCc2cc(O)c(OC)cc21
active: activity change, negative = inhibition [2] -117% [at 17.2 µM] | activity change, negative = inhibition [3] -126% [at 17.2 µM] | activity, negative = inhibition [8] -100% [at 17.2 µM]
inactive: Potency [7] | Potency [4] > 20.6 µM | Potency [9] > 20.6 µM | Potency [5] | Potency [11]

COc1ccc(C[C@@H](N)c2ccc(OC)cc2)cc1
active: Potency [6] 0.631 µM
inactive: Potency [1] > 11.4 µM | activity change, negative = inhibition [2] -1.85% | activity change, negative = inhibition [3] 3.98% | activity, negative = inhibition [8] -0.344% | Potency [4] > 46 µM | activity change, negative = inhibition [5] 3.37% [at 11.4 µM] | outcome [10]

CSC([N-]/N=C/c1cccc(C)n1)=[S]=[Cu].CS[C@H]([S-])[N-]/N=C/c1cccc(C)n1
active: Potency [7] 0.631 µM | activity change, negative = inhibition [3] -102% | Potency [12] 0.251 µM | Potency [14] 0.199 µM
inactive: Potency [1] > 11.4 µM | Potency [4] > 46 µM | Potency [9] > 9.22 µM | activity change, negative = inhibition [5] -6.87% [at 11.4 µM] | outcome [10] | activity change, positive = activation [13] -73.3% [at 11.4 µM]

O=C(O)[C@H]1C2c3ccccc3C(c3ccccc32)[C@@H]1C(=O)NCC1CC1
inactive: Potency [1] > 11.4 µM | activity change, negative = inhibition [2] 1.37% | activity change, negative = inhibition [3] -3.96% | activity, negative = inhibition [8] 26.5% | Potency [4] > 46 µM | activity change, negative = inhibition [5] 2.32% [at 11.4 µM] | outcome [10]

Nc1ccccc1O.O.O=C(O)[C@H]1[O][Sb][O][C@H]1C(=O)O
inactive: Potency [1] > 11.4 µM | activity change, negative = inhibition [7] -23.1% [at 2.29 µM] | activity change, negative = inhibition [3] -17.5% | activity, negative = inhibition [8] 8.88% | Potency [4] > 46 µM | Potency [9] > 9.22 µM | activity change, negative = inhibition [5] -2.79% [at 11.4 µM] | outcome [10]
